# From publication PMC8384837, “Expanding the binding specificity for RNA recognition by a PUF domain”
# Where a chain is given by its changes, count along the chain named.
# What was measured:
# Assay in all cases: yeast three-hybrid, YBZ-1, SC-Leu-His + 0.5 mM 3-AT, 4 days
# Conditions in all cases: tags: N-Gal4 AD-HA kept; label: inside an RPR1-promoter hybrid RNA with tandem MS2 sites; ssRNA
# [1] = target: T1, PUM1 PUF domain R6-MWE (Homo sapiens, UniProt Q14671 828-1176, N1043M;Y1044W;Q1047E)
# T1 sequence: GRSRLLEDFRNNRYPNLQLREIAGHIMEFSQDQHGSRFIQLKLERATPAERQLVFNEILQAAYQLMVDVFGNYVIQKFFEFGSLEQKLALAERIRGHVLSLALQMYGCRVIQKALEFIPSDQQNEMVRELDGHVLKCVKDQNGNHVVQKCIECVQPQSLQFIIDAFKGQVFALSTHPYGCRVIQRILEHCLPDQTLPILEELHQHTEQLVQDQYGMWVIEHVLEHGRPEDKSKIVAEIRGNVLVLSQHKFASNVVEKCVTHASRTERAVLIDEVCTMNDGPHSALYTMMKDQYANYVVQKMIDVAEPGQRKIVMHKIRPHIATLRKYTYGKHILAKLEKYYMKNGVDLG
# In short: (§1)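 The interaction score is the logarithmic change in variant frequency from input to selection. It uses log2, with a pseudocount of 1 for absent variants, and frequencies came from PCR-amplified, Illumina-sequenced repeat regions. The libraries were Pumilio-1 PUF domains randomized at the three base-contacting residues per repeat, co-expressed with matching RNA elements in strain YBZ-1 (LexA–MS2 coat fusion, HIS3 reporter). Plating lasted four days on SC-Leu (input) or SC-Leu-His + 0.5 mM 3-AT (selection).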
# [2] = target: PUM1 PUF domain R8-YWK (Homo sapiens, UniProt Q14671 828-1176, N1122Y;Y1123W;Q1126K)
# In short: as §1
# [3] = target: PUM1 PUF domain R3-FSE (Homo sapiens, UniProt Q14671 828-1176, C935F;R936S;Q939E)
# In short: as §1
# [4] = target: PUM1 PUF domain R3-MWS (Homo sapiens, UniProt Q14671 828-1176, C935M;R936W;Q939S)
# In short: as §1
# [5] = target: PUM1 PUF domain R4-RHV (Homo sapiens, UniProt Q14671 828-1176, N971R;Q975V)
# In short: as §1
# [6] = target: PUM1 PUF domain R4-FGS (Homo sapiens, UniProt Q14671 828-1176, N971F;H972G;Q975S)
# In short: as §1
# [7] = target: PUM1 PUF domain R5-LWG (Homo sapiens, UniProt Q14671 828-1176, C1007L;R1008W;Q1011G)
# In short: as §1
# [8] = target: PUM1 PUF domain R7-RVI (Homo sapiens, UniProt Q14671 828-1176, S1079R;N1080V;E1083I)
# In short: as §1
# [9] = target: PUM1 PUF domain R1-RGQ (Homo sapiens, UniProt Q14671 828-1176, S863R;R864G)
# In short: as §1
# [10] = target: T2, PUM1 PUF domain R6-CYL (Homo sapiens, UniProt Q14671 828-1176, N1043C;Q1047L)
# T2 sequence: T1 sequence with M216C, W217Y, E220L
# In short: as §1
sequence,measurement,setting,value
GGCUAGAACUAGUGGAUCCCCCGGCGCCCGGCGGCUCGAGCCCGGGUAAGUGGAAAUAGUCUGCAUGCCGCCGGGCGCCAUGCCUGCAGGUCGACUCUAGAAAACAUG,binding signal,[1],4.52 log2 enrichment (interaction score)
GGCUAGAACUAGUGGAUCCCCCGGCGCCCGGCGGCUCGAGCCCGGGUAAGCGUAAAUAGUCUGCAUGCCGCCGGGCGCCAUGCCUGCAGGUCGACUCUAGAAAACAUG,binding signal,[2],2.04 log2 enrichment (interaction score)
GGCUAGAACUAGUGGAUCCCCCGGCGCCCGGCGGCUCGAGCCCGGGUAAGUGUAAGUAGUCUGCAUGCCGCCGGGCGCCAUGCCUGCAGGUCGACUCUAGAAAACAUG,binding signal,[3],3.22 log2 enrichment (interaction score)
same,binding signal,[4],5.62 log2 enrichment (interaction score)
GGCUAGAACUAGUGGAUCCCCCGGCGCCCGGCGGCUCGAGCCCGGGUAAGUGUAUAUAGUCUGCAUGCCGCCGGGCGCCAUGCCUGCAGGUCGACUCUAGAAAACAUG,binding signal,[5],4.8 log2 enrichment (interaction score)
same,binding signal,[6],2.78 log2 enrichment (interaction score)
GGCUAGAACUAGUGGAUCCCCCGGCGCCCGGCGGCUCGAGCCCGGGUAAGUGUUAAUAGUCUGCAUGCCGCCGGGCGCCAUGCCUGCAGGUCGACUCUAGAAAACAUG,binding signal,[7],3.88 log2 enrichment (interaction score)
GGCUAGAACUAGUGGAUCCCCCGGCGCCCGGCGGCUCGAGCCCGGGUAAGUGUACAUAGUCUGCAUGCCGCCGGGCGCCAUGCCUGCAGGUCGACUCUAGAAAACAUG,binding signal,[5],2.18 log2 enrichment (interaction score)
same,binding signal,[6],2.32 log2 enrichment (interaction score)
GGCUAGAACUAGUGGAUCCCCCGGCGCCCGGCGGCUCGAGCCCGGGUAAGUUUAAAUAGUCUGCAUGCCGCCGGGCGCCAUGCCUGCAGGUCGACUCUAGAAAACAUG,binding signal,[8],2.39 log2 enrichment (interaction score)
GGCUAGAACUAGUGGAUCCCCCGGCGCCCGGCGGCUCGAGCCCGGGUAAGUGUAAAUAGUCUGCAUGCCGCCGGGCGCCAUGCCUGCAGGUCGACUCUAGAAAACAUG,binding signal,[7],2.19 log2 enrichment (interaction score)
same,binding signal,[5],2.5 log2 enrichment (interaction score)
same,binding signal,[6],0.95 log2 enrichment (interaction score)
GGCUAGAACUAGUGGAUCCCCCGGCGCCCGGCGGCUCGAGCCCGGGUAAGUGUAAAUUGUCUGCAUGCCGCCGGGCGCCAUGCCUGCAGGUCGACUCUAGAAAACAUG,binding signal,[9],2.29 log2 enrichment (interaction score)
GGCUAGAACUAGUGGAUCCCCCGGCGCCCGGCGGCUCGAGCCCGGGUAAGUGAAAAUAGUCUGCAUGCCGCCGGGCGCCAUGCCUGCAGGUCGACUCUAGAAAACAUG,binding signal,[10],5.18 log2 enrichment (interaction score)
